These results are taken from PubChem BioAssay (NCI).

Assay in all cases: NCI-60 one-dose screen, 48 h (100 = growth as untreated, 0 = no growth, -100 = all killed)
Assay [1] has as its system HT29 colon. Conditions: 10 µM unless noted.
Assay [2] deals with SNB-75 CNS. Conditions: 10 µM unless noted.
Assay [3] has as its system SNB-19 CNS. The following applies: 10 µM unless noted.
The subject of assay [4] is U251 CNS. The following applies: 10 µM unless noted.
Assay [5] deals with SK-MEL-5 melanoma. Conditions: 10 µM unless noted.
Assay [6] deals with UACC-62 melanoma. The following applies: 10 µM unless noted.
Assay [7] concerns LOX IMVI melanoma. The following applies: 10 µM unless noted.
Assay [8] has as its system SK-MEL-28 melanoma. The following applies: 10 µM.
Assay [9] concerns SK-MEL-2 melanoma. Conditions: 10 µM unless noted.
In assay [10] the test system is EKVX NSCLC. Conditions: 10 µM unless noted.
Assay [11] relates to SN12C renal. The following applies: 10 µM unless noted.
Assay [12] relates to UO-31 renal. The following applies: 10 µM unless noted.
The subject of assay [13] is TK-10 renal. The following applies: 10 µM unless noted.
Assay [14] has as its system ACHN renal. Conditions: 10 µM unless noted.
Assay [15] has as its system A498 renal. The following applies: 10 µM unless noted.
Assay [16] concerns CCRF-CEM leukemia. Conditions: 10 µM unless noted.
Assay [17] has as its system MOLT-4 leukemia. Conditions: 10 µM unless noted.
The subject of assay [18] is SR leukemia. Conditions: 10 µM unless noted.
Assay [19] relates to PC-3 prostate. Conditions: 10 µM unless noted.
The test system of assay [20] is CAKI-1 renal. The following applies: 10 µM unless noted.

SMILES strings stand for the structures. Compounds without any hit were thinned out: in the full panel of roughly 83,000, 20% have a hit.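 Assay: single dose, 48 h. Readout: percent growth (0 = no net growth; negative = cell death). Active: <10.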 Values without a mark were called inactive. Calls of active or inactive are those of the source.

`Cc1ccc(Cc2cnc(NC(=O)CN3C(=O)/C(=C\c4ccccc4)SC3=S)s2)cc1`: the growth in [1] is 114%; in [2] it was 94.4%; in [3] it was 99.7%; in [4] it was 94.8%; in assay [5], 102%; in [6], 98.4%. The growth in [7] is 98.6%; in [8], 106%; in assay [9], 106%; in assay [10], 98.1%; in assay [11] it was 96.6%; in assay [12] it was 89.4%. The growth in assay [13] is 106%; in [14] it was 101%; in assay [15] it was 109%; in assay [16], 107%; in [17], 104%; in assay [18], 114%.

In the case of `COc1ccc(CCN2C(=O)CCSC2=S)cc1OC`, the growth in assay [1] was 107%; in [2], 84.7%; in [3], 103%; in [4], 97.2%; in [5] it was 94.6%; in assay [6], 94.6%. Moreover, the growth was 91.1% in assay [7]; 98.2% in [8]; 102% in [9]; 97.4% in assay [10]; 92.3% in assay [11]; 79.2% in [12]. Also, the growth in [13] is 61.4%; in assay [14] it was 102%; in [15] it was 99.3%; in assay [16], 73.6%; in assay [17], 100%; in assay [18], 33.2%.

`COc1ccc(-c2nnc(COc3ccc(C(=O)/C=C/c4ccco4)cc3)o2)cc1`: the growth was 20.3% in [1]; 60.1% in assay [2]; 78.1% in [3]; 86.2% in assay [19]; 85.9% in [6]; -30.5% (active) in assay [7]. Further, the growth in assay [8] is 90.9%; in assay [11], 68.1%; in [12], 53.5%; in assay [13], 95.3%; in assay [15], 115%; in assay [16], 10.7%. Also, the growth was 41.9% in assay [17] and 0.0515% (active) in [18].

For `O=C1CCC(N2C(=O)c3cccc(NCCCCCCOc4ccc(Nc5nccc(Nc6ccccc6)n5)cc4)c3C2=O)C(=O)N1` (stereo not given), the growth in [1] is 88.1%; in assay [2], 89%; in assay [4] it was 83.3%; in [19] it was 73.4%; in [5], 7.47% (active); in assay [6], 71.3%. Moreover, the growth in assay [7] is 88.1%; in assay [8] it was 82.9%; in [9] it was 82.5%; in [10], 77.3%; in [11] it was 79%; in [12], 77.8%. Further, the growth was 108% in [13]; 74.8% in assay [14]; 63.8% in assay [20]; 74.6% in assay [15]; 66.1% in assay [16]; 55.2% in assay [17]. The growth in assay [18] was 68.5%.

With `COc1ccc(CSc2nnc(SCC(=O)Nc3ccc(Cl)cc3)s2)cc1`, the growth in assay [1] was 98.5%; in [2], 93.2%; in assay [3], 90.9%; in assay [19], 58.6%; in assay [6] it was 18.2%; in assay [7], 46.8%. In addition, the growth in assay [8] was 87.2%; in assay [9] it was 124%; in assay [11], 68.5%; in assay [12], 52.8%; in [13], 96.3%; in assay [14] it was 59.9%. For the same compound, the growth in assay [20] was 38%; in assay [15], 85.6%; in [16], 53.3%; in assay [17], 58%; in assay [18] it was 86.1%.

Regarding `Clc1ccc(-c2nnc(COc3ccc(C4=NNC(c5ccco5)C4)cc3)o2)cc1` (stereo not given), the growth is 101% in [1]; 84.9% in assay [2]; 92.5% in assay [3]; 80.8% in assay [19]; 76.3% in [6]; 84.8% in [7]. Besides, the growth in assay [8] is 101%; in [9], 106%; in assay [11], 86.5%; in assay [12], 67.3%; in assay [13], 83.4%; in assay [14], 94.9%. Besides, the growth in [20] was 86.4%; in assay [15], 83.8%; in assay [16] it was 84.7%; in assay [17], 85.5%; in assay [18], 80.7%.

In the case of `O=CCCCC(O)C=O` (stereo not given), the growth in assay [1] was 111%; in assay [2] it was 97.7%; in assay [3] it was 106%; in [19], 103%; in [6] it was 109%; in assay [7] it was 97.9%. The growth was 111% in assay [8]; 97.6% in assay [11]; 81.5% in [12]; 104% in [13]; 103% in assay [14]; 101% in [20]. In addition, the growth in assay [15] is 98.7%; in [16] it was 102%; in assay [17] it was 94%; in assay [18], 90.5%.

In the case of `CCOC(=O)CSc1c(-c2ccccc2)c2cc(Cl)ccc2[nH]c1=O`, the growth is 105% in assay [1]; 94.1% in assay [2]; 108% in [3]; 91.9% in [19]; 92.6% in assay [6]; 84% in assay [7]. For the same compound, the growth in assay [8] is 109%; in assay [9], 114%; in assay [11], 102%; in [12], 86.2%; in assay [13] it was 107%; in assay [14] it was 97.6%. For the same compound, the growth in assay [20] is 92%; in assay [15], 101%; in assay [16], 95.7%; in [17], 88.3%; in assay [18], 75.8%.

In the case of `Cn1nc(C(C)(C)C)cc1NC(=O)Cc1ccc(/C=C2\C(=O)Nc3ccccc32)cc1`, the growth in [1] is 58.4%; in assay [2] it was 75.1%; in assay [4] it was 55.5%; in assay [19], 42.1%; in [5], 5.57% (active); in assay [6] it was 41%. Moreover, the growth was 53.8% in assay [7]; 76.7% in [8]; 54.3% in [9]; 49.1% in assay [10]; 62% in assay [11]; 52.5% in assay [12]. Further, the growth in [13] is 91.2%; in assay [14], 37.4%; in assay [20], 45.5%; in assay [15], 62.9%; in assay [16], 35.8%; in [17] it was 6.12% (active). Further, in [18], the growth was 34.9%.
